A selection: hits, their analogues and other compounds. The true share with any hit is near 2.3%.
aSyn 5UTR inh: MLPCN primary screen, SNCA 5' untranslated region; inhibition, % (tested at 7.5 µM); alpha-synuclein 5'UTR reporter, inhibitor activity; AID 1813; 300,000 tested, 0.82% active; in the data active = inhibition above about 60%; inconclusive = no clear call, values can overlap the other calls;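 also: H4 neuroglioblastoma cells stably carrying SNCA 5'UTR luciferase fusion; 0% = DMSO wells and 100% = positive control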
697 NFkB inh: lowers PMA/ionomycin-induced NF-kB signal in 697 B cells; 697 B-cell NF-kB luciferase reporter, 16 h; inhibition, % at 4 µM; 330,000 tested, 0.33% active; AID 435022; in the data active = inhibition above about 35%
Gli-Sufu antag: blocks Gli-Sufu signaling in a luciferase reporter; Sufu-KO-LIGHT fibroblasts, Gli luciferase reporter luminescence; inhibition, % at 5 µM; 340,000 tested, 0.74% active;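 active = inhibition above about 55%, limit read from the data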;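 also: 0% = DMSO-treated cells and 100% = wells with medium but no cells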
H9c2 TAG inh: inhibitors of triacylglycerol accumulation; 230,000 tested, 0.66% active; inhibition, % at 12.5 µM; AID 651582; H9c2 cells, Nile Red lipid (TAG) fluorescence; cells loaded with 200 µM oleic acid;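 active = pattern-corrected inhibition of lipid staining of at least 50% with the nuclear-stain viability signal not falling by more than 50%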;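 also: 0% = DMSO wells and 100% = triacsin C control wells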
Jurkat NFkB inh: lowers PMA/ionomycin-induced NF-kB signal in Jurkat cells; 330,000 tested, 0.53% active; PMA/ionomycin-induced NF-kB luciferase reporter, luminescence; inhibition, % at 4 µM; in the data active = inhibition above about 50%
Shn3 inh set2: reduces Shn3 3'UTR luciferase signal in osteoblasts. 360,000 tested, 0.52% active. AID 588674. inhibition, % at 12.5 µM. Clone20 osteoblast Shn3 3'UTR firefly luciferase, 24 h;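 active = mean inhibition of at least 75% with every replicate also reaching 75%; inconclusive = mean inhibition at least 75% but some replicate below; inactive = mean inhibition below 75%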;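 also: 0% = median of neutral control wells and 100% = pilot-screen positive control compound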
Gli antag conf: Gli-SUFU antagonism confirmation, single concentration. inhibition, % at 5 µM. 2,500 tested, 40% active. Sufu-KO-LIGHT cells, Gli luciferase reporter, luminescence. shares compounds with Gli-Sufu antag;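 active = mean inhibition at 5 µM reaching about 45%, limit read from the data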;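 also: plate controls were DMSO-treated cells for no effect and wells lacking cells for full effect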
Gli cytotox: cytotoxicity counter-screen for Gli-SUFU antagonists | shares compounds with Gli-Sufu antag | Sufu-KO-LIGHT cells cytotoxicity, ATP luminescence | cytotoxicity, % at 5 µM | 2,500 tested, 32% active;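 active = mean cytotoxicity at 5 µM above about 25%, limit read from the data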;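 also: cells exposed to compound overnight for roughly 16 to 18 hours; plate controls were DMSO wells with cells for no effect and medium without cells for full effect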
Wnt3a cs: Wnt3a reporter inhibition counter-screen; inhibition, % at 6.25 µM; shares compounds with Gli-Sufu antag; AID 651995; 2,500 tested, 20% active; Wnt-LIGHT cells, Wnt3a-driven luciferase reporter, luminescence;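 active = mean inhibition above about 25%, limit read from the data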
Numbers without * were called inactive; ? = inconclusive; · = not tested or not shown.

SMILES | aSyn 5UTR inh | 697 NFkB inh | Gli-Sufu antag | H9c2 TAG inh | Jurkat NFkB inh | Shn3 inh set2 | Gli antag conf | Gli cytotox | Wnt3a cs
O=c1[nH]c(=O)n(Cc2ccco2)c2c1C(C(F)(F)F)(C(F)(F)F)N=C(c1ccc(F)cc1)N2 | -10 | -19 | 51 | · | 24 | 13 | 65* | 16 | 62*
CC(=O)N1CCc2cc(S(=O)(=O)NC(C(=O)NCc3ccccc3)C(C)C)ccc21 (stereo not drawn) | 12 | 16 | 2 | 1 | 5 | 19 | · | · | ·
COc1ccc(/C=C(/NC(=O)c2ccccc2)C(=O)N/N=C/c2ccc3c(c2)OCO3)cc1OC | · | · | 84* | · | · | -3 | 18 | 0 | -7
Cc1cc(-c2csc(NC(=O)c3ccc(=O)[nH]c3)n2)c(C)n1Cc1ccccc1 | 26 | 5 | -2 | 11 | -3 | 6 | · | · | ·
O=C(N[C@@H]1C/C=C\C[C@@H](CC(=O)N(CCO)Cc2ccccc2)C(=O)NC[C@H](c2ccccc2)OC1=O)OCC1c2ccccc2-c2ccccc21 | · | -7 | 59* | -22 | 19 | 88* | 62* | 23 | 16
Cc1ccc(-c2nc3sc4c(N)ncnc4c3c3c2CCCC3)cc1 | 23 | 25 | 55 | · | 15 | 6 | 28 | -14 | 25*
N#C/C=C1\n2c(nc3ccccc32)OC12CCCCC2 | 54 | -28 | -3 | -12 | -3 | -4 | · | · | ·
CC(=O)Oc1ccc(-c2csc(Nc3ccccn3)n2)cc1 | · | · | · | 23 | · | -87 | · | · | ·
CC[N+](C)(CC)CCC(c1ccccc1)C1CCCCC1 (stereo not drawn) | 5 | 5 | 56* | · | 1 | 7 | 50* | 18 | -19
COC(=O)C1C(c2ccc(Cl)cc2)NC(c2ccc(Cl)cc2)C(C(=O)OC)S1(=O)=O (stereo not drawn) | 19 | 14 | 4 | · | -3 | 1 | · | · | ·
COc1cc(Sc2ccc(C)cc2)c(OC)cc1N | 29 | -35 | -9 | · | 0 | -1 | · | · | ·
Cc1ccc(C(=O)NCN2CCN(c3ccc(F)cc3)CC2)cc1 | · | 15 | 2 | -39 | 16 | -10 | · | · | ·
Cc1ccc(C(=O)CSc2nnnn2-c2ccccc2)o1 | -36 | 3 | -2 | -4 | -2 | 1 | · | · | ·
CCCOc1cc(N)ccc1C(=O)OCCN(CC)CC | · | 17 | -5 | 2 | 2 | -2 | · | · | ·
CSCCC(NC(=O)c1cccc(S(=O)(=O)N2CCOCC2)c1)C(=O)Nc1ccc(F)cc1 (stereo not drawn) | -8 | 7 | 68* | · | 7 | -3 | 17 | 3 | -19
COc1ccc(Nc2c3c(nc4ccccc24)CCC3)cc1 | 35 | -37 | 30 | · | 30 | 31 | · | · | ·
CC(C)N1CCC(N2CCN(C3CCCCC3)CC2CCO)CC1 (stereo not drawn) | -21 | 8 | -10 | 19 | -13 | 11 | · | · | ·
O=C(CCN1C(=O)/C(=C/c2ccc(Cl)cc2)SC1=S)Nc1cccc(C(=O)O)c1 | -2 | 13 | 4 | · | 23 | 6 | · | · | ·
Cc1c(CCC(=O)N2CCC(C(=O)NCCCCCC(=O)O)CC2)c(=O)oc2cc3oc4c(c3cc12)CCCC4 | 20 | 15 | -11 | · | -5 | 1 | · | · | ·
Cc1c(C(=O)O)sc2nc3n(c(=O)c12)CCCCC3 | -9 | 29 | 4 | 0 | -1 | 4 | · | · | ·
Cn1cc(CNCc2ccc(OC(F)(F)F)cc2)c(-c2ccc3c(c2)OCCO3)n1 | 5 | -60 | 60* | -9 | 39 | · | 63* | 36* | 26*
O=C(Cc1nnc(NC(=O)c2ccccc2)s1)N/N=C/c1ccc(O)cc1 | 1 | -7 | 53 | 4 | 6 | -3 | 10 | 19 | -36
CCOc1ccc(-n2c(SCc3ccc(C#N)cc3)nnc2-c2cccnc2)cc1 | 25 | -7 | 95* | 15 | -18 | 6 | 27 | 4 | -24
COc1ccccc1N(C)S(=O)(=O)c1ccc(C(=O)NCc2ccccc2CN2CCCC2)cc1 | · | · | 52 | -3 | · | 27 | 34 | 17 | -34
CC1CCN(S(=O)(=O)N2CCC(C(=O)O)CC2)CC1 | 2 | 1 | -6 | · | 1 | 14 | · | · | ·
SMILES | aSyn 5UTR inh | 697 NFkB inh | Gli-Sufu antag | H9c2 TAG inh | Jurkat NFkB inh | Shn3 inh set2 | Gli antag conf | Gli cytotox | Wnt3a cs
Cc1ccc(-c2cc3cccc[n+]3cc2-c2ccc(C)cc2)cc1 | 51 | -81 | 86* | · | 50 | 82 | 89* | 27* | 48*
COc1cc(C(=S)N2CCOCC2)cc(OC)c1OC(=O)Cc1ccc(F)cc1 | -2 | 20 | 1 | · | 11 | 1 | · | · | ·
COc1ccc2[nH]cc(CCNC(=O)c3ccco3)c2c1 | · | 15 | -5 | · | -1 | -9 | · | · | ·
COc1ccc(-c2c(NC(=O)C(C)C)n(C)c3ccccc3c2=O)cc1 | 12 | 20 | 4 | · | 14 | -11 | · | · | ·
O=C(CSc1nc(C2CC2)nc2c1cnn2-c1ccccc1)Nc1c[nH]c(=O)[nH]c1=O | 31 | -4 | 99* | · | 7 | -5 | 30 | 2 | 17
CC[C@@H](C)[C@H](C(CC(=O)N1CCCC1[C@@H](OC)[C@H](C)C(=O)N[C@H](Cc1ccccc1)c1nccs1)OC)N(C)C(=O)[C@H](NC(=O)[C@@H](C(C)C)N(C)C)C(C)C (stereo partly drawn) | · | · | 55 | 37 | · | 18 | 70* | 62* | 40*
CN(/N=C/c1c[nH]c2ccccc12)c1cnn(-c2ccc(F)c(Cl)c2)c(=O)c1Cl | -18 | 14 | 2 | · | 4 | 5 | · | · | ·
O=C(O)/C=C\c1cccc(-n2cnnn2)c1 | 4 | 8 | 3 | · | 13 | 8 | · | · | ·
COc1ccc(-n2ncc3c2CC(C)(C)CC3NC(=O)CN2CCOC2=O)cc1 (stereo not drawn) | -10 | -14 | 61* | · | 13 | 8 | 22 | 12 | -10
CC(=O)Nc1ccc2c(c1)C(=Nc1cccc(C)c1)c1ccccc1-2 | · | · | -11 | -9 | · | -10 | · | · | ·
COc1cccc(/C=N/NC(=O)c2cc3c(OC)cccc3[nH]2)c1OC | -4 | 0 | 0 | 3 | -5 | 5 | · | · | ·
CC(C)(C)OC(=O)N1CCC(c2cc(-c3cccs3)n[nH]2)CC1 | -7 | -13 | 57* | -30 | 0 | 6 | 42 | 9 | -66
O=C(CC1SC(=NCc2ccccc2)NC1=O)Nc1ccccc1 (stereo not drawn) | -13 | 0 | -19 | -3 | -9 | 12 | · | · | ·
O=C1CCCC2=C1C1(CCCCC1)N=C(Nc1nc3ccccc3o1)N2 | -9 | 3 | 14 | 14 | 8 | 18 | · | · | ·
Cc1c(C(=O)Nc2ccc(-c3nnc4n3CCCCC4)cc2)oc2ccc(Br)cc12 | -24 | -41 | 52 | · | -7 | 16 | 32 | 13 | -97
COc1ccc(NC(=O)CSc2nc3ccccc3c(=O)[nH]2)cc1S(N)(=O)=O | · | -2 | 57* | 22 | 2 | 0 | 2 | -9 | -16
